HT1080-NT tox: kills 2HG-producing HT-1080-NT fibrosarcoma cells; 1.6% of 360,000 active; HT-1080-NT fibrosarcoma viability, CellTiter-Glo ATP luminescence, 48 h; Potency, µM (doses to about 46.1 µM), for inactives: top-dose activity, negative = less viability, hits mostly cytotoxic; AID 686970;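 further: NT is the 2HG producing partner of a matched IDH1 knockdown line; 0% = DMSO-treated cells and -100% = media-only wells without cells; nearly all actives have a fitted effect of over 55% in size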
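Compounds were tested in concentration-response format on HT-1080-NT cells for 48 hours at 37 degrees C. Cell viability came from CellTiter-Glo luminescence; curves were classified by r2, response magnitude and activity.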
KB-V1 MDR tox: KB-V1 MDR subline cytotoxicity; Potency, µM (top dose mostly 46.1 µM), actives largely listed as cytotoxic; KB-V1 MDR cells viability, CellTiter-Glo, 72 h; 3.4% of 400,000 active; further: on the % scale 0 is the no-effect control and ±100 the full control effect; nearly all actives have a fitted effect of over 60% in size
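Drug-selected KB-V1 cells, grown in DMEM lacking phenol red with 10% FBS, receive compound titrations; after three days at 37 degrees C, surviving cell ATP is quantified by CellTiter-Glo luminescence and responses normalized and curve-fitted.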
KB-3-1 tox: KB-3-1 parental cell cytotoxicity. KB-3-1 viability, CellTiter-Glo ATP luminescence, 72 h. Potency, µM (series often up to 46.1 µM), most hits filed as cytotoxic. 1.4% of 400,000 active; further: on the % scale 0 is the no-effect control and ±100 the full control effect; nearly all actives have a fitted effect of over 60% in size
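Here the drug-naive KB-3-1 line serves as comparator for MDR sub-line selectivity; cells received compound titrations, 72 h at 37 °C, then CellTiter-Glo readout.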
TGFb inhibitor: blocks TGF-b signaling; 1.2% of 410,000 active; Potency, µM (doses to about 46.1 µM), inactives show at the highest dose activity, negative = inhibition, actives largely listed as inhibitors; HepG2 CAGA-GFP TGF-b/SMAD3 reporter, GFP fluorescence, 18 h; TGF-beta stimulated, 500 pg/mL final; further: on the % scale 0 is the no-effect control and ±100 the full control effect; nearly all actives have a fitted effect of over 65% in size
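Cell-based qHTS in HEPG2 carrying a CAGA-GFP Smad reporter; compounds added before 500 pg/mL final TGF-beta, 18 h incubation at 37 degrees C, GFP fluorescence quantified per cell by imaging cytometry.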
HT1080 IDH1KD tx: kills HT-1080 cells with IDH1 knockdown; Potency, µM (top dose mostly 46.1 µM), inactives show at the highest dose activity, negative = toxicity, usual class: cytotoxic; 2% of 360,000 active; HT-1080 IDH1 knockdown viability, ATP luminescence, 48 h; AID 686971;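 further: 0% = DMSO wells and -100% = cell-free medium wells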
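IDH1KD HT-1080 cells, 750/well, RPMI + 5% FBS; compound pinned after 2 h settling; 48 h, 37 °C; CellTiter-Glo luminescence; % activity normalised to DMSO and no-cell wells; curves fitted, classed by r2 and efficacy.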
HepG2 tox: kills HepG2 cells in TGF-b inhibitor counter-screen; HepG2 CAGA-GFP viability, ATP luminescence, 18 h; Potency, µM (titrated, usually from 46.1 µM), for the others: at the top dose activity change, negative = cytotoxicity, usual class: cytotoxic; 0.76% of 410,000 active
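HepG2 CAGA-GFP cells (1000/well, DMEM with 1% FBS) received compound, then TGF-beta at 500 pg/mL final, and were incubated 18 hours at 37 degrees C. Viability was read by CellTiter-Glo luminescence. Media-only wells were set as complete cell-killing and DMSO as no toxicity.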
Starred values were filed as active, the others as inactive. Only some compounds are listed: those with a hit (about 6.6% of all), similar ones and a draw of the others. The call rests on the fitted dose curve; in most records, active means well fitted curve in the direction sought with a large enough effect; inconclusive means small, poorly fitted or top-dose-only effect, or another doubt; inactive means no such curve, though single readings can be large; an effect the other way counts as inactive or inconclusive. Potency means the concentration at half of the fitted maximal effect.

Screening COc1cc(CNC(C)(C)CO)ccc1OCC(=O)NC(C)(C)C returned HT1080-NT tox 10%, KB-V1 MDR tox inactive, KB-3-1 tox inactive, TGFb inhibitor -1%, HT1080 IDH1KD tx 3% and HepG2 tox 3%.
Screening C[C@]12C=CC(=O)C=C1CC[C@@H]1C2=CC[C@]2(C)[C@@H](C(=O)CN3CCN(c4cc(N5CCCC5)nc(N5CCCC5)n4)CC3)CC[C@@H]12 returned HT1080-NT tox -26%, KB-V1 MDR tox inactive, KB-3-1 tox inactive, TGFb inhibitor 2%, HT1080 IDH1KD tx -25% and HepG2 tox 25µM*.
For Cc1ccc(S(=O)(=O)N2CCCCC2)cc1NC(=O)Cn1cnnn1 the results were HT1080-NT tox 0%, KB-V1 MDR tox inactive, KB-3-1 tox inactive, TGFb inhibitor -18%, HT1080 IDH1KD tx -3% and HepG2 tox -6%.
For CCN(CC)c1nc2c(c(=O)[nH]c(=O)n2C)n1Cc1ccccc1Cl the results were HT1080-NT tox 7%, KB-V1 MDR tox inconclusive, KB-3-1 tox inactive, TGFb inhibitor -2%, HT1080 IDH1KD tx 3% and HepG2 tox 1%.
O=C(Cc1cccs1)NCCS(=O)(=O)N1CCN(c2ccccc2F)CC1 was read as HT1080-NT tox inconclusive, KB-V1 MDR tox inconclusive, KB-3-1 tox 12µM*, TGFb inhibitor -6%, HT1080 IDH1KD tx inconclusive and HepG2 tox -11%.
For CC(=O)c1c(C)[nH]c(C(=O)OCC(=O)Nc2cc(S(=O)(=O)N3CCCC3)ccc2Cl)c1C the results were HT1080-NT tox 3%, KB-V1 MDR tox 13µM*, KB-3-1 tox inconclusive, TGFb inhibitor inconclusive, HT1080 IDH1KD tx -3% and HepG2 tox -28%.
O=C1NC(c2ccccc2Cl)=N/C1=C/c1ccco1 was read as HT1080-NT tox -3%, KB-V1 MDR tox inactive, KB-3-1 tox inactive, TGFb inhibitor inconclusive, HT1080 IDH1KD tx -4% and HepG2 tox 18µM*.
For CC1=CC(=O)C(C(C)C)=C/C1=N/OS(=O)(=O)c1ccccc1 the results were HT1080-NT tox 8.2µM*, KB-V1 MDR tox 21µM*, KB-3-1 tox inconclusive, TGFb inhibitor 5µM*, HT1080 IDH1KD tx 5.8µM* and HepG2 tox -99%.
Screening CCOc1ccc(OC(=O)c2sc3ncn(Cc4cccc(F)c4)c(=O)c3c2C)cc1 returned KB-V1 MDR tox inactive, KB-3-1 tox inactive, TGFb inhibitor 3% and HepG2 tox 1%.
`Cc1cnc(C)c(Nc2nc(C(N)Cc3ccc(F)cc3)cs2)n1` (configuration not stated) gave HT1080-NT tox 21µM*, KB-V1 MDR tox inactive, KB-3-1 tox inactive, TGFb inhibitor inconclusive, HT1080 IDH1KD tx inconclusive and HepG2 tox -107%.
Screening N=c1c2c(-c3ccccc3)c(-c3ccccc3)n(Cc3ccco3)c2ncn1CCCO returned HT1080-NT tox 21µM*, KB-V1 MDR tox inconclusive, KB-3-1 tox inactive, TGFb inhibitor 25µM*, HT1080 IDH1KD tx 8.2µM* and HepG2 tox 18µM*.
`COc1ccccc1CNC(=O)CSc1nc(=O)[nH]c2c1CCCC2` gave TGFb inhibitor 16% and HepG2 tox 3%.
`CN(C)CCNC(=O)/C(=C/c1ccc(-c2ccc(Cl)cc2)o1)NC(=O)c1ccccc1` gave HT1080-NT tox -13%, KB-V1 MDR tox inactive, KB-3-1 tox inconclusive, TGFb inhibitor inconclusive, HT1080 IDH1KD tx -23% and HepG2 tox 16µM*.
For O=C(Nc1cccc([N+](=O)[O-])c1)c1ccc2ccccc2c1O the results were HT1080-NT tox inconclusive, KB-V1 MDR tox 4.1µM*, KB-3-1 tox inconclusive, TGFb inhibitor inconclusive, HT1080 IDH1KD tx inconclusive and HepG2 tox -31%.
For O=C1Cc2cc(S(=O)(=O)N3CCN(c4ccc(F)cc4)CC3)ccc2N1 the results were KB-V1 MDR tox inactive and KB-3-1 tox inactive.
For FC(F)(F)c1cccc(Cn2nnnc2-c2ccc(Cl)cc2)c1 the results were HT1080-NT tox 11%, KB-V1 MDR tox 15µM*, KB-3-1 tox inconclusive, TGFb inhibitor -6%, HT1080 IDH1KD tx -28% and HepG2 tox 0%.
`Cc1cc(Br)ccc1NC(=O)COC(=O)c1ccccc1OCC(N)=O` gave KB-V1 MDR tox inactive, KB-3-1 tox inconclusive, TGFb inhibitor -10% and HepG2 tox -8%.
Screening Cc1cc(C)cc(NS(=O)(=O)c2ccc(NC(=S)NC(=O)c3ccc(Br)o3)cc2)c1 returned HT1080-NT tox inconclusive, KB-V1 MDR tox 18µM*, KB-3-1 tox inconclusive, TGFb inhibitor inconclusive, HT1080 IDH1KD tx inconclusive and HepG2 tox -85%.
Screening COc1cccc(/C=N/NC(=S)NCCc2ccccc2)c1 returned HT1080-NT tox -29%, KB-V1 MDR tox inactive, KB-3-1 tox inactive, TGFb inhibitor 25µM*, HT1080 IDH1KD tx inconclusive and HepG2 tox -11%.
Screening COc1ccc(C2CC(=O)N(Cc3cccc(F)c3)c3ccccc3S2)cc1 (configuration not stated) returned KB-V1 MDR tox inconclusive, KB-3-1 tox inconclusive, TGFb inhibitor inconclusive and HepG2 tox -32%.
For OC(CNC1CCCCC1)COCCOc1ccc(Br)cc1 (configuration not stated) the results were HT1080-NT tox inconclusive, KB-V1 MDR tox 23µM*, KB-3-1 tox inactive, TGFb inhibitor inconclusive, HT1080 IDH1KD tx inconclusive and HepG2 tox -69%.
COc1cccc(CN2C(=O)C3(SCC(=O)N3c3cc(C)cc(C)c3)c3ccccc32)c1 (configuration not stated) was read as KB-V1 MDR tox inconclusive, KB-3-1 tox inconclusive, TGFb inhibitor 16% and HepG2 tox -19%.
c1csc(-c2nnc(Cc3cccc4ccccc34)o2)c1 was read as HT1080-NT tox -16%, KB-V1 MDR tox 15µM*, KB-3-1 tox inactive, TGFb inhibitor -20%, HT1080 IDH1KD tx inconclusive and HepG2 tox 1%.
For O=C(Nc1ncccn1)c1ccc([N+](=O)[O-])o1 the results were HT1080-NT tox inconclusive, KB-V1 MDR tox inactive, KB-3-1 tox inconclusive, TGFb inhibitor inconclusive, HT1080 IDH1KD tx inconclusive and HepG2 tox -47%.
Screening COc1ccc(CNc2ncnc3c2c(-c2ccccc2)cn3-c2ccccc2)cc1 returned KB-V1 MDR tox inactive, KB-3-1 tox inactive, TGFb inhibitor -5% and HepG2 tox -3%.
